Assay outcomes: PubChem BioAssay, several laboratories
This is a sample that favours compounds with a hit; in the whole collection about 4.6% have one here.
FXN GAA850 act = FXN promoter activators, primary screen, cell-based, luciferase luminescence, HEK293 lucGAA850 | HEK293 lucGAA850 FXN promoter luciferase reporter, 24 h; percent of 10 µM SAHA response | activation, % at 6 µM | hit rate 0.56% among 360,000 | AID 540364, 2011;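 active means activation above the average of all compounds screened plus 3 SD, cutoff fixed separately per campaign, cut at about 7.5% in these data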
HSF1 inh = HSF1 inhibitors in luciferase reporter cells, primary screen, cell-based, NIH3T3, luminescence; NIH3T3-HGL HSE-luciferase, MG132-induced, luminescence 8 h; stronger effect = lower value; activity change, negative = inhibition, % at 7.5 µM (by protocol); hit rate 0.77% among 300,000; AID 2098, 2009;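 active means more than half of replicate wells show activity change below -50%, luminescence cut by over half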;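 further: luciferase reports HSF-1 transcriptional activity via heat shock element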
HSF-1 act = HSF-1 activators, primary screen, NIH3T3-HGL cells, MG132 stress, luminescence, single point. hit rate 1.7% among 300,000. NIH3T3-HGL HSF-1 luciferase reporter, 8 h; 100% = twice DMSO control signal. activation, % at 9 µM;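 active means mean replicate activation of at least 50% with a set share of replicates each reaching 50%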
AHR act = AHR activators, primary screen, cell-based, luminescence, luciferase reporter, human. Aryl hydrocarbon receptor (Homo sapiens), P35869. AHR-responsive luciferase reporter cells. activation, % at 5 µM. hit rate 2.5% among 320,000; in the data active means activation above about 47%
Target sequence (P35869 whole entry, looked up): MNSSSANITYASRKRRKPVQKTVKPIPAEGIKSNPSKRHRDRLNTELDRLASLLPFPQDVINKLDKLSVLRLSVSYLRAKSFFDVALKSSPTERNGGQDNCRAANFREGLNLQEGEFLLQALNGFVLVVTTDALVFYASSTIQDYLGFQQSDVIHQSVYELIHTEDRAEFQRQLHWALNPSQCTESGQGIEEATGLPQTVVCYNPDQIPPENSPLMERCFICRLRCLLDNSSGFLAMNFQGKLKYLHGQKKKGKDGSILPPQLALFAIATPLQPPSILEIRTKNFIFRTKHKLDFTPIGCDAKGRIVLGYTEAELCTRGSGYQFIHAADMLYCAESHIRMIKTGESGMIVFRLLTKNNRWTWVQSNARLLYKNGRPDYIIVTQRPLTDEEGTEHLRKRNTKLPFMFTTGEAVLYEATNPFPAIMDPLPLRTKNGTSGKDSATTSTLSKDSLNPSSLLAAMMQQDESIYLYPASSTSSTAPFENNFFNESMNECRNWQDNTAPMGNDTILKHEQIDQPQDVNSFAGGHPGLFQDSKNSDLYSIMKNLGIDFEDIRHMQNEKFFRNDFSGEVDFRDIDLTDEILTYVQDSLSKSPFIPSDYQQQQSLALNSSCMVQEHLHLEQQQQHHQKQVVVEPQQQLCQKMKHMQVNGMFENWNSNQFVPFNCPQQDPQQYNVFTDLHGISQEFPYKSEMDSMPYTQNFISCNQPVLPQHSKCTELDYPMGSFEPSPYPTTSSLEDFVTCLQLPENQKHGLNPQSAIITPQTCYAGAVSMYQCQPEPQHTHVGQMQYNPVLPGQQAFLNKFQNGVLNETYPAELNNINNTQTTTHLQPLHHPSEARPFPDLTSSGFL
Of the large screens only hits and unclear results are named; the others gave an inactive call.

COc1ccccc1/C=C/C=N/n1c(-c2cc(C)[nH]n2)n[nH]c1=S	HSF-1 act inconclusive
CCOC(=O)Cn1c(=O)oc2cc(S(=O)(=O)N3CCC(N4CCCCC4)CC3)ccc21	none
Cc1cc(S(=O)(=O)NCC(C)C)ccc1OCC(=O)NCc1ccccn1	none
CCCN(CCC)CCCNC(=O)CS(=O)Cc1nc(-c2ccc(OC)c(OC)c2)oc1C (centres undefined)	HSF-1 act 55
C=CCOC(=O)C1=C(C)NC(=O)NC1c1ccc2c(c1)OCO2 (centres undefined)	none
COc1ccc2[nH]c(C(=O)Nc3cccc(C)n3)cc2c1	HSF-1 act 61
CC(C)n1cc(/C=C2/NC(=O)N(c3cccc(Cl)c3)C2=O)c2ccccc21	AHR act 63.3
Oc1cnc2ccccc2c1CN1CCOCC1	none
CCC(CC)C(=O)c1c[nH]c(C(=O)NCC2CCCO2)c1 (centres undefined)	none
O=C(COc1ccccc1Cl)Nc1ccc(Cl)cn1	HSF-1 act 106.5
CC(C)(C)Nc1nc2cc([N+](=O)[O-])ccc2o1	none
CCOC(=O)c1c(-c2ccc(C)cc2)csc1NC(=O)c1cccc(N2C(=O)CCC2=O)c1	none
COCCNC(=O)c1ccc(CS(=O)(=O)c2ccccc2OC)o1	none
Cc1cc(N/N=C/c2ccccc2Br)nc2ccccc12	AHR act 52
COc1cc2c(cc1OC)C(c1ccc(-c3cc(Cl)ccc3Cl)o1)=NCC2	none
Oc1c(CN2CCOCC2)cc(COCc2ccccc2)c2cccnc12	HSF1 inh -78.5
CCOC(=O)C(=O)Nc1ccc(OC)c(Cl)c1	none
COc1ccc(NC(=O)Nc2ccncc2)c(OC)c1	none
O=C(CCN1CCC(c2cccs2)=N1)c1cccs1	HSF-1 act 65
Cc1ccc(C(=O)N(Cc2ccco2)c2c(N)n(Cc3ccccc3)c(=O)[nH]c2=O)cc1	none (no result: HSF1 inh, HSF-1 act, AHR act)
COc1ccc(/C=N\NC(=O)c2ccc([N+](=O)[O-])c(C)c2)cc1COc1ccccc1C(N)=O	none
CCC(=O)c1ccc(OCC(=O)OCC(=O)N(C)CC(=O)Nc2ccc(F)cc2)cc1	none
Cc1cc(C)n(-c2nc(NCCO)c3c4c(sc3n2)CCCC4)n1	AHR act 47
O=C(NC(=S)Nc1cccc(C(F)(F)F)c1)c1ccc2nonc2c1	none
CS(=O)(=O)Nc1ccc(-c2ccc(/C=C3\SC(N)=NC3=O)o2)cc1	AHR act 58
Cc1ccc(NC(=O)c2cccc(Cl)c2)nc1	none
c1ccc(-c2ccc(-c3ccccn3)nn2)nc1	none (no result: FXN GAA850 act)
CC(=O)Nc1cccc(-c2cn3ccccc3n2)c1	AHR act 61
CCCN(CCC)Cc1c(C(=O)N/N=C/c2cccs2)nnn1-c1nonc1N	none
O=c1c2oc3ccccc3c2[nH]c(=S)n1-c1ccc(F)cc1	AHR act 57
Cc1c(C(=O)NCc2cccs2)oc2ccc(Br)cc12	none
CN1CCN(/N=C/c2nc(-c3ccccc3Cl)n3ccccc23)CC1	none
COc1ccc(Oc2cn[nH]c2-c2ccc(OCC(=O)NN)cc2O)cc1	AHR act 58
O=C1CC(c2ccccc2)n2nc(NC(=O)c3ccccc3)nc2N1 (centres undefined)	HSF-1 act 64
Cc1cc(NC(=O)CSCC(=O)OCC(=O)Nc2cc(C)c(C)cc2[N+](=O)[O-])no1	none
Cc1ccc2nc(NC(=S)NC(=O)c3cccs3)sc2c1	none
Oc1ccccc1-n1nc2ccc3nonc3c2n1	AHR act 76
CN(C)c1ccc(-n2cccc2)cc1	none
Brc1cc2c(cc1-c1nc3ccccc3s1)OCO2	AHR act 53
Cc1cccc(N(CC(=O)NCc2ccc(F)cc2)C(=O)c2csnn2)c1C	HSF-1 act 52.2
CC(=O)/C(=C/c1ccc(N(C)C)cc1)C(=O)c1ccccc1	HSF-1 act 81
Cc1ccc(NC(=O)CN2C(=O)NC3(CCCC3)C2=O)c(Cl)c1	HSF1 inh -84
CCOC(=O)NC(=S)Nc1ccc(OC)cc1	none
COc1cc(NC(=O)n2ncc3cc(Cl)ccc32)cc(OC)c1	none
CC(C)c1ccccc1-n1c(-c2cccnc2)n[nH]c1=S	HSF1 inh -65
CC(=O)Nc1ccc(NC(=O)c2ccc(NS(=O)(=O)c3cc(C(C)(C)C)cc(C)c3C)cc2)cc1	HSF-1 act 110
COc1ccc(S(=O)(=O)N2CCOC23CCN(C(=O)c2ccc(Cl)cc2Cl)CC3)cc1	none
S=C(N=Nc1ccccc1)NNc1ccccc1	AHR act 53
Oc1ccccc1-c1ccn[nH]1	none (no result: HSF1 inh, HSF-1 act)
CCCCN(C)CCCNC(=O)c1cn(CC)c2ccc(S(=O)(=O)N3CCOCC3)cc2c1=O	none
Cc1ccc2cc(CN(Cc3ccc(F)cc3)Cc3nnnn3C3CCCC3)c(=O)[nH]c2c1	none
COc1ccccc1CNC(=O)c1csc(Cc2ccc(Cl)cc2)n1	HSF-1 act 99.8
O=[N+]([O-])c1ccc(N/N=C/c2ccc[nH]2)cc1	AHR act 61 (no result: HSF1 inh, HSF-1 act)
Clc1ccccc1CSc1cc2c(nn1)-c1ccccc1CC2	AHR act 72
O=C(CCn1c(=S)oc2ccccc21)N1CCCCC1	HSF-1 act 54
COc1ccc(-n2c(=O)[nH]cc(C(=O)Nc3ccc4c(c3)OCCO4)c2=O)cc1OC	none
CCOC(=O)C(C(=O)OCC)c1cc(Br)c2noc3c2c1C(=O)c1ccccc1-3	HSF-1 act 52
COc1ccccc1NC(=O)Nc1nc(CC(=O)N2CCN(c3ccccc3)CC2)cs1	HSF-1 act 62
CS(=O)(=O)Nc1ccc(N2CCCCC2)c(Cl)c1	none (no result: HSF1 inh, HSF-1 act)
O=C(Nc1nnc(C2CCCO2)s1)c1cccs1 (centres undefined)	AHR act 48
COc1ccc2oc(=O)c(C(=O)NCc3ccccc3)cc2c1	none
COc1ccccc1NC(=O)c1ccc(NC(=O)COC(=O)c2cncc(Br)c2)cc1	AHR act 50 (no result: HSF1 inh, HSF-1 act)
Cn1sc(NC(=O)c2ccccc2Cl)nc1=O	none
Nc1nc(NC(=O)C(Cl)(Cl)Cl)nn1-c1ccccc1	HSF1 inh -77
CC(C)NC(=O)NC(=O)COC(=O)c1ccccc1O	none
CCCCN(C)c1c(C)nc2ccc(C(=O)NCc3ccc(OC)cc3)cn12	none (no result: HSF1 inh, HSF-1 act, AHR act)
O=C(N/N=C/c1c[nH]c2ccccc12)c1cc(Br)ccc1O	AHR act 77
CC1CN(C(=O)CCC(=O)NCc2ccccc2)c2ccccc2S1 (centres undefined)	none
Cc1ccc(/C=C2\SC(N3CCCCC3)=NC2=O)cc1	AHR act 71
Cc1cc(SCC(=O)O)nc2ccccc12	none
O=C(N/N=C/c1c[nH]c2ccccc12)c1ccc2c(c1)OCCO2	AHR act 48
O=C(CCS(=O)(=O)c1ccccc1)Nc1ccccn1	HSF-1 act 59
